Source: PubChem
RGS8-Gao reg: human RGS8-Galphao interaction regulation; multiplexed bead flow cytometry, RGS8-Galphao binding; actives lie on both sides; hit rate 0.34% among 220,000; response (percent of control binding), % at 10 µM; in the data active = response below about 60% or above about 140%; inactive = in between;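 also: Galphao activated as the GDP aluminium fluoride complex binding bead-coupled RGS8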
Target sequence (P09471 whole entry, looked up): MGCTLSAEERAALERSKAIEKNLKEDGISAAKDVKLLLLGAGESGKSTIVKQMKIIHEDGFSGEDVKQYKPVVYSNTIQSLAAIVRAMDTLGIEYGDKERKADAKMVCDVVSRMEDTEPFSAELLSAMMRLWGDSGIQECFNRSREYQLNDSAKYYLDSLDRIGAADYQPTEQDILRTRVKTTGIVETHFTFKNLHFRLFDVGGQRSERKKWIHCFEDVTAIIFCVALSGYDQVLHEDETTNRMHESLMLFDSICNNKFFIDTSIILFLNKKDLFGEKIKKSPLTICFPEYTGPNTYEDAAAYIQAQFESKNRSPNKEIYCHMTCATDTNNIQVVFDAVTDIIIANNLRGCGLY
RGS16-Gao: modulates binding between human RGS16 and Galphao. O15492+P09471. bead-based flow cytometry RGS16-Galphao binding, fluorescence; actives lie on both sides. binding response (% of control), % at 10 µM. hit rate 0.38% among 220,000;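 also: Galphao activated by GDP with aluminum fluoride before binding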
Target sequence (O15492 whole entry, looked up): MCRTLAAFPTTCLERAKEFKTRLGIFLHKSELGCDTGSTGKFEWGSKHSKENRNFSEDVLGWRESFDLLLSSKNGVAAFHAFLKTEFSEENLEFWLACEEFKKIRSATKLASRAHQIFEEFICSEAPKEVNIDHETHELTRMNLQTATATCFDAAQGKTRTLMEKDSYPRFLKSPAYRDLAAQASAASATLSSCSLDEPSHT
Target sequence (P09471 whole entry, looked up): as the sequence (P09471 whole entry, looked up) above
Avidin bead fluor: compound fluoresces at 488/530 nm on avidin beads; compound fluorescence 488/530 nm, flow cytometry; hits give high values; fluorescence (KMESF) at 10 µM; hit rate 0.38% among 220,000; AID 1775; in the data active = fluorescence above about 47
RGS4-Gao reg: human RGS4-Galphao interaction regulation. AID 1415. binding response (% of control), % at 10 µM. Multiplexed bead flow cytometry, RGS4-Galphao binding; actives lie on both sides. P09471. hit rate 0.33% among 220,000; in the data active = binding response below about 49% or above about 150%; inactive = in between;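 also: fluorescent Galphao activated with aluminum fluoride binding bead-coupled RGS4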
GSH fluor: compound fluoresces at 488/530 nm on GSH beads; GSH beads flow cytometry, compound fluorescence 488/530 nm; hits give high values; fluorescence (KMESF) at 10 µM; hit rate 0.25% among 190,000; in the data active = fluorescence above about 89;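 also: glutathione beads carrying GST-tagged Bcl family fusion proteins plus one bare bead set; values are compound well signal with DMSO vehicle wells as background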
RGS7-Gao: regulators of human RGS7-Galphao interaction. hit rate 0.35% among 220,000. binding response (% of control), % at 10 µM. Multiplexed bead flow cytometry, RGS7-Galphao binding; actives lie on both sides. AID 1439. P09471; in the data active = binding response below about 49% or above about 150%; inconclusive = no clear call, values can overlap the other calls; inactive = in between;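 also: fluorescent Galphao held in activated GDP-AlF4 state binding bead-coupled RGS7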
RGS-Gao: regulators of human RGS4-Galphao interaction; hit rate 99% among 1,600; AID 1504; multiplexed bead flow cytometry, RGS–Galpha-o binding; shares compounds with RGS16-Gao; RGS4–Galpha-o binding response, % at 10 µM;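 also: fluorescently labeled Galpha-o bound to GDP with aluminium fluoride binding biotinylated RGS beads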
Avidin counter: counter-screen: compounds disrupting biotin binding to avidin beads; 1,700 tested, under 10 active; inhibition, % at 10 µM; streptavidin beads, fluorescein-biotin binding, flow cytometry; AID 1783; shares compounds with RGS16-Gao;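 active = inhibition above 50%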;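 also: median green fluorescence of gated singlet beads compared with DMSO control wells; 0% = DMSO wells and 100% = complete loss of bead fluorescence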
RGS8-Gao confirm: RGS8-Galphao interaction regulation, single point confirmation | shares compounds with RGS16-Gao | bead-based flow cytometry RGS8-Galphao binding, fluorescence; actives lie on both sides | binding response (% of control), % at 10 µM | hit rate 3% among 1,700 | AID 1836; in the data active = binding response below about 72% or above about 130%; inactive = in between;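 also: Galphao activated as GDP AlF4 complex before binding bead RGS8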
RGS7-Gao confirm: confirmation of regulators of human RGS7-Galphao interaction | bead-based flow cytometry RGS7-Galphao binding; actives lie on both sides | AID 1837 | shares compounds with RGS16-Gao | response (percent of control binding), % at 10 µM | hit rate 7.8% among 1,700; in the data active = response below about 75% or above about 130%; inactive = in between;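 also: fluorescent Galphao activated with GDP and aluminum fluoride binding bead-coupled RGS7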
RGS16-Gao conf: confirmation of regulators of human RGS16-Galphao interaction. shares compounds with RGS16-Gao. bead-based flow cytometry, RGS16-Galphao binding; actives lie on both sides. response (% of control binding), % at 10 µM. hit rate 4% among 1,700. AID 1838; in the data active = response below about 74% or above about 130%; inactive = in between;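 also: Galphao activated as the GDP aluminium fluoride complex binding bead-coupled RGS16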
RGS4-Gao single: RGS4-Galphao interaction regulation, single point confirmation; shares compounds with RGS16-Gao; RGS4-Galphao binding, multiplexed bead flow cytometry; actives lie on both sides; binding response (% of control), % at 10 µM; hit rate 4% among 1,700; AID 1840; in the data active = binding response below about 74% or above about 130%; inactive = in between
RGS19-Gao conf: confirmation of regulators of human RGS19-Galphao interaction. shares compounds with RGS16-Gao. response (percent of control binding), % at 10 µM. bead-based flow cytometry RGS19-Galphao binding; actives lie on both sides. hit rate 5% among 1,700. AID 1841; in the data active = response below about 50% or above about 160%; inactive = in between;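 also: 100% = no compound control and 0% = blank background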
An asterisk follows results filed as active; i = inactive; ? = inconclusive; nt = no result shown; [ ] = dose if it differs, or a comment. Most compounds without a hit are left out; they make up all but 1.2% or so of the library. Unless noted, no rule for the calls is given here.

SMILES | RGS8-Gao reg | RGS16-Gao | Avidin bead fluor | RGS4-Gao reg | GSH fluor | RGS7-Gao | Avidin counter | RGS8-Gao confirm | RGS7-Gao confirm | RGS16-Gao conf | RGS4-Gao single | RGS19-Gao conf | others
N=C1C(c2nc3ccccc3s2)=C(O)CN1CCCO | 103 | 101 | 34 | 99 | 16 | 100 | nt | nt | nt | nt | nt | nt
C[C@H](NS(=O)(=O)c1ccc(Cl)cc1)C(=O)OCC(=O)c1ccc[nH]1 | 102 | 99 | 9 | 98 | nt | ? | nt | nt | nt | nt | nt | nt
BrC(=C\c1ccccc1)/C=N/N1CCN(c2ccccc2)CC1 | 98 | 101 | 6 | 100 | 10 | 97 | nt | nt | nt | nt | nt | nt
COCc1cc(/C=N\NC(=O)Cc2ccc(OC)cc2)ccc1OC | 70 | 21* | 1 | 92 | 10 | 98 | -1 | 103 | 103 | 100 | 100 | 109 | RGS-Gao=92*
CCn1c(Cc2ccccc2)nnc1SCC(=O)Nc1ccc(C)cc1 | 100 | 108 | 5 | 97 | 16 | 100 | nt | nt | nt | nt | nt | nt
CC(=O)c1sc(Nc2nc3cc4c(cc3s2)OCO4)nc1C | 95 | 95 | 11 | 98 | 9 | 95 | nt | nt | nt | nt | nt | nt
c1ccc(-c2nc3ccccc3[nH]2)nc1 | 154*[activator] | 167 | 12 | 170*[activator] | 23 | 158*[activator] | 0 | 99 | 102 | 99 | 99 | 110
Cc1ccc(-c2nnc(Nc3ccc4c(c3)nc(C)n4C)c3ccccc23)cc1 | 100 | 100 | 32 | 98 | 12 | 97 | nt | nt | nt | nt | nt | nt
CC(=O)Nc1ccc(OC(=O)c2cc3cc(Br)ccc3oc2=O)cc1 | 103 | 101 | 12 | 102 | 9 | 96 | nt | nt | nt | nt | nt | nt
COc1ccc(/C(C)=N/OCC(=O)N2CC3(C)CC2CC(C)(C)C3)cc1 (stereo not drawn) | 282*[activator] | -45 | 1 | 304*[activator] | 13 | 276*[activator] | 0 | 107 | 109 | 113 | 109 | 124
CCO/N=C(\C)c1c(O)cc(C(C)C)n(-c2ccccc2)c1=O | 104 | 103 | 13 | 96 | 11 | 100 | nt | nt | nt | nt | nt | nt
Cc1ccc(C(=O)Nc2ccc(S(=O)(=O)N3CCOCC3)cc2)cc1 | 94 | 104 | 227* | 151*[activator] | 22 | 365*[activator] | 0 | 100 | 101 | 106 | 105 | 110
CCCCC[n+]1ccn(C2=C([O-])c3ccccc3C(=O)/C2=N\S(=O)(=O)c2ccccc2)c1 | 102 | 103 | 11 | 102 | 12 | 104 | nt | nt | nt | nt | nt | nt
CCC(=O)NCCc1nc2ccccc2[nH]1 | 100 | 101 | 8 | 99 | 5 | 98 | nt | nt | nt | nt | nt | nt
COc1ccc(C2C3=C(CCCC3=O)Nc3nc(SCc4ccccc4)nn32)cc1OC (stereo not drawn) | 102 | 103 | 11 | 104 | 24 | 104 | nt | nt | nt | nt | nt | nt
CCOC(=O)c1[nH]c2cc3c(cc2c1NC(=O)CN1CCCC1)OCO3 | 100 | 102 | 7 | 102 | nt | ? | nt | nt | nt | nt | nt | nt
CCN(CC)C(=O)c1cnn(-c2ccccc2)c1NC(=O)c1cccs1 | 99 | 97 | 5 | 96 | 28 | 98 | nt | nt | nt | nt | nt | nt
CCOC(=O)c1ccc(NC(=O)C2(c3ccccc3)CCCC2)cc1 | 144*[activator] | 321 | 5 | 131 | 7 | 123 | nt | nt | nt | nt | nt | nt | RGS-Gao=131*
Cc1ccc(S(=O)(=O)Nc2c(C)nn(C)c2C)cc1 | 75 | -95* | 9 | 66 | 19 | 84 | 2 | 102 | 93 | 105 | 99 | 110 | RGS-Gao=66*
c1ccc(-n2c(-c3ccncc3)nnc2-c2ccco2)cc1 | 98 | 87 | 10 | 97 | 12 | 95 | nt | nt | nt | nt | nt | nt
COc1cc(-c2nc(C)c(C(C)=O)n2O)ccc1OCC(=O)Nc1ccc(F)cc1 | 99 | 98 | 10 | 104 | 18 | 98 | nt | nt | nt | nt | nt | nt
Cc1ccc(C(=O)C(OC(=O)CCC(=O)Nc2cccc(C)c2)c2ccccc2)cc1 (stereo not drawn) | 99 | 99 | 34 | 96 | 20 | 98 | nt | nt | nt | nt | nt | nt
NC(=O)c1oc2ccccc2c1NC(=O)c1ccco1 | 100 | 102 | 21 | 101 | 13 | 98 | nt | nt | nt | nt | nt | nt
O=C(Nc1nnc(-c2ccccc2Cl)o1)c1ccco1 | nt | nt | nt | nt | 31 | nt | 2 | 99 | 103 | 101 | 103 | 93
CC(C)=NOc1cc(NC(=O)CCl)cc([N+](=O)[O-])c1 | 102 | 106 | 4 | 101 | 13 | 100 | nt | nt | nt | nt | nt | nt
SMILES | RGS8-Gao reg | RGS16-Gao | Avidin bead fluor | RGS4-Gao reg | GSH fluor | RGS7-Gao | Avidin counter | RGS8-Gao confirm | RGS7-Gao confirm | RGS16-Gao conf | RGS4-Gao single | RGS19-Gao conf | others
CC(/C=N/n1c(-c2ccco2)n[nH]c1=S)=C\c1ccco1 | 62 | -3.8* | 2 | 73 | 11 | 76 | -1 | 95 | 104 | 92 | 96 | 94 | RGS-Gao=73*
CCOC(=O)c1ccc(OCC(=O)c2ccc(O)cc2O)cc1 | 97 | 94 | 10 | 94 | 9 | 90 | nt | nt | nt | nt | nt | nt
O=C(CSc1nncn1-c1ccccc1)NC1CCCc2ccccc21 (stereo not drawn) | 69 | 23* | 0 | 92 | 11 | 94 | -2 | 101 | 95 | 100 | 99 | 79 | RGS-Gao=92*
Cc1cc(=O)oc2cc(Oc3ncccc3[N+](=O)[O-])ccc12 | 98 | 98 | 10 | 94 | 11 | 88 | nt | nt | nt | nt | nt | nt
CNC(=O)C1CC(=O)N(CCCc2ccccc2)C(=Nc2ccccc2)S1 (stereo not drawn) | 87 | 22* | 3 | 94 | 47 | 92 | 1 | 102 | 101 | 104 | 99 | 120 | RGS-Gao=94*
O=C(NCc1cccnc1)c1ccc(COc2cccc3ccccc23)o1 | 56* | 41 | 3 | 49* | 18 | 47* | 2 | 102 | 95 | 101 | 100 | 91
Cc1ccc(S(=O)(=O)N2CCC(C(=O)N3CCC[C@H]3C(=O)NC3CCS(=O)(=O)C3)CC2)cc1 (stereo partly drawn) | 79 | -65* | 15 | 85 | 11 | 90 | 0 | 101 | 98 | 98 | 99 | 112 | RGS-Gao=85*
